Assay results reported in PubChem BioAssay AID2797 (The Scripps Research Institute Molecular Screening Center, 2010).
The campaign covered roughly 320,000 compounds. About 820 (0.26%) were called active. The entries come from a sample that favours actives as a whole. Unmarked numbers belong to inactive results.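 How the source made its calls: active means activation above the mean activation of all tested compounds plus 3 SD, per screening run (cut at about 20% in these data); inactive means the rest.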

Target: Vasopressin V1a receptor (Homo sapiens) (UniProt P37288)
Experiment: V1R activation via calcium rise – fluorescence, CHO-V1R cells, counter-screen for OXTR agonist project, primary screen (AID 2797);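 further: signal is peak over basal fluorescence ratio across a 100 second FLIPR read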
Conditions: Fluo-8 calcium fluorescence, agonist mode, at 3 µM, stronger effect = higher value, 0% DMSO, 100% 3 nM vasopressin

Vasopressin V1a receptor (Homo sapiens), sequence (P37288 whole entry, looked up): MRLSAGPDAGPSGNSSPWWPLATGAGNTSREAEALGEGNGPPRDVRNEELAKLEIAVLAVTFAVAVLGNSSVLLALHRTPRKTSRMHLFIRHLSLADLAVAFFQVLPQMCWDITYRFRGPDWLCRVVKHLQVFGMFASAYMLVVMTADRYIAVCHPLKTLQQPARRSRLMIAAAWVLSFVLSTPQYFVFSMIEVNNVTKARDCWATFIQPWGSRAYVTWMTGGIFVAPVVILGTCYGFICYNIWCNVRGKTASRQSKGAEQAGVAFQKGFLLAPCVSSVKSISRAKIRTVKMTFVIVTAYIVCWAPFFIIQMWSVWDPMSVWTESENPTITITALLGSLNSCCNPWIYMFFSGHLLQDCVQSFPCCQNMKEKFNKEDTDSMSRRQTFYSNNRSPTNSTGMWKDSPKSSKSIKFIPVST

SMILES	activation
CN1C(=O)c2cccc3c(N)ccc(c23)C1=O	133% (active)
NC(N)=Nc1nc2ccc(Br)cc2c(=O)[nH]1	0.39%
Cc1cc(N2C(=O)C(O)=C(C(=O)c3ccc(C)o3)C2c2ccc(OCc3ccccc3)cc2)no1 (stereo not given)	0.41%
COc1cccc(C(=O)Nc2cc3c(cc2Br)OCCCO3)c1	-1.23%
CCn1c(C(C)C)n[nH]c1=S	0.69%
COc1ccc(F)cc1S(=O)(=O)N1CCCCC1	0.03%
O=C(COc1ccc(Cl)cc1)NC(=S)Nc1ccccc1N1CCOCC1	3.48%
CCOC(=O)N/N=C1\CC(C)S(=O)(=O)c2ccc(Cl)cc21 (stereo not given)	-1.51%
CCOc1ccc(Cn2nnc(C(=O)NCc3ccccc3)c2N)cc1	27.1% (active)
CCOc1ccc(C(=O)Nc2ccc(S(=O)(=O)NCC3CCCO3)cc2)cc1OCC (stereo not given)	1.35%
O=C(CN1CCCCCC1)Nc1ccc(S(=O)(=O)N2CCCCC2)cc1	0.94%
COc1cc(NS(=O)(=O)c2ccc(NC(=S)NC(=O)c3ccccc3)cc2)nc(OC)n1	-0.14%
Cc1nc(C(=O)Nc2ccc(Cl)cc2)sc1C1(C)CC(c2ccccc2)=NO1 (stereo not given)	1.86%
CCC(C(=O)OCC(=O)Nc1ccc(C(=O)Nc2ccc(OC)cc2)cc1)c1ccccc1 (stereo not given)	6.96%
NC(=O)c1cc2ccccc2o/c1=N/NC(=O)c1cccc(F)c1	1.54%
COc1ccc(C(=O)NNC(=S)NC(=O)c2ccccc2[N+](=O)[O-])cc1	-0.34%
C=CCSc1nc2c(c(=O)[nH]c(=O)n2C)n1Cc1ccccc1	0.69%
Cc1cccc(C(=O)OC(C)CN2CCCC2)c1 (stereo not given)	-0.62%
CC(C)CC1(C)NC(=O)N(CC(=O)Nc2ccc3c(c2)OCCO3)C1=O (stereo not given)	1.53%
CCOC(=O)Cn1c(=O)oc2cc(S(=O)(=O)N(C)Cc3ccco3)ccc21	1.45%

SMILES	activation
CCCCCCn1cc(C(=O)O)c(=O)c2cc(F)c(N3CCCCC3)cc21	1%
CCCN(CCC)CCCNC(=O)CNC(=O)c1nn(-c2ccc(OC)cc2)c(=O)c2ccccc12	2.99%
CCOC(=O)N1CCN(CCC(=O)Nc2ccccc2)CC1	0.3%
COc1ccc(C2CC(c3cccs3)Nc3nnnn32)cc1 (stereo not given)	1.36%
O=C(C[n+]1ccc2c(c1)nnn2-c1ccccc1)c1ccc(Cl)cc1	-1.54%
O=C(NCC(=O)N1CCC2(CC1)NCCc1[nH]cnc12)c1ccc(Br)cc1	-0.07%
Cc1cc2c(=O)n(CC(=O)NCC(=O)Nc3ccc(C(C)C)cc3)cnc2s1	0.52%
Cc1ccccc1NC(=S)NC(=O)Cc1ccc(Cl)cc1	26.2% (active)
CCN(CC)C(=O)N(CC)Cc1ccccc1	0.23%
CCOC(=O)N1CCN(C(=O)CSc2nc(=O)n3cccc(C)c3n2)CC1	-0.26%
Oc1ccc2ccc3cccc[n+]3c2c1	49.5% (active)
COc1cccc2cc(C(N)=O)/c(=N\NC(=O)c3ccccc3)oc12	1.9%
CCOc1ccc(C2NC(=S)NC3=C2CCc2ccccc23)cc1 (stereo not given)	0.4%
COCCN(C(=O)CC1CCCCC1)c1c(N)n(CC(C)C)c(=O)[nH]c1=O	-0.63%
CCCc1nc2c(c(=O)c3ccccc3n2C)c(=O)n1C1CCCCCC1	86.8% (active)
O=C(CN1CCN(c2cccc(Cl)c2)CC1)Nc1ccc(S(=O)(=O)N2CCOCC2)cc1	26.1% (active)
Cc1cccn2c(=O)c(/C=C(\C#N)C(N)=O)c(N3CCCCCC3)nc12	-0.28%
O=C(Cc1ccc(Cl)cc1)NC(=S)Nc1ccccc1O	47.5% (active)
CCOC(=O)c1c(NC(=O)CSc2nnc(CNc3ccc(C)cc3C)o2)sc(C)c1C	0.01%
NC(=O)c1cc(-c2cccnc2)nc2ccc(Br)cc12	-0.49%

SMILES	activation
COc1ccc([C@H]2CC(=O)C=C(c3ccc(OC(F)(F)F)cc3)C2)cc1OC	1.96%
CN(C)c1ccc(/C=C2\NC(=S)N(Cc3ccccc3)C2=O)cc1	70.8% (active)
Cn1nccc1NC(=O)CC(CC(=O)O)c1ccccc1 (stereo not given)	-0.62%
COc1ccc(/C(N)=N/OC(=O)CCCc2ccccc2)cc1	-0.46%
CC(C)(C)NC(=O)C(=O)NCc1ccncc1	0%
CCNC(=O)COc1cc(C)c(Br)c(C)c1	2%
CCOP1(=O)C=C(C(C)(C)C)OC1c1ccc(F)cc1 (stereo not given)	0.37%
Cc1cccc(NC(=O)CN2CCCN(S(=O)(=O)c3ccc(Br)s3)CC2)c1	1.99%
C=CCOc1cccc(C2C(C(=O)c3ccc(C)o3)=C(O)C(=O)N2CCCn2ccnc2)c1 (stereo not given)	-0.49%
O=C(NNC(=O)c1ccccc1[N+](=O)[O-])Nc1ccccc1C(F)(F)F	0.06%
CCOC(=O)N1CCC(O)(c2cc(C)c(C)cc2C)CC1	0.01%
CCOC(=O)CC1C(=O)NCCN1c1nc2c(C)cccn2c(=O)c1/C=C1\SC(=S)N(C(C)CC)C1=O (stereo not given)	34% (active)
S=C(NCC1COc2ccccc2O1)Nc1ccc(Br)cc1 (stereo not given)	5.7%
O=C(NC(=S)Nc1ccccc1N1CCCCC1)c1ccc(F)cc1	-0.81%
Cc1ccc(C(=O)NCC(=O)OCc2nnc(-c3ccccc3)o2)cc1	1.89%
Cc1ccc(OCCNC(=O)CNC(=O)c2ccc(C)c(C)c2)cc1	-0.83%
CC(C)(C)c1ccc(/C=C/C(=O)Nc2ncccn2)cc1	-0.18%
CCc1c(O)cc2n(c1=O)-c1ccccc1C2(C)C	1.27%
COc1cc(OC)c(-n2cc(-c3ccc(Cl)cc3)[nH]c2=O)cc1Cl	38.5% (active)
C=CCN(C(=O)Nc1ccc2oc(C)nc2c1)c1ccccc1	0.19%
